# Laboratory results taken from the supplement of paper PMC12636033.
# ± gives the standard deviation of the averaged measurements. Over roughly 33,000 sequences, “E-score (rank enrichment, -0.5 to 0.5)” has its median near -0.0068; the highest 2% begin near 0.24. The sample as a whole holds a higher share of the highest values than the screen did.
# Tested on: muMax20 (Max(13-93) K31hArg/K57hArg, M65Nle)
# Experiment: PBM 8-mer E-score (E-score (rank enrichment, -0.5 to 0.5)); higher = stronger preferential binding
# Method: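 Protein binding microarray (universal PBM chip covering all 10-mers in fixed probe flanks) with chemically synthesized human Max(13-93) bHLH-LZ analogs (not full-length Max) bearing noncanonical residues (hArg, Tha, Aib, Nle at 65) and aromatic Cys staples. Read-out per 8-mer (and its reverse complement): E-score (rank-based enrichment, -0.5 to 0.5) and Z-score of median probe intensity.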
row,Sequence,PBM 8-mer E-score
1,ATATTACA,0.137 ± 0.011
2,AGCATTAT,0.262 ± 0.048
3,ATCTTGGC,-0.108 ± 0.011
4,AACAGTAA,-0.00834 ± 0.034
5,ATCCCTGG,-0.185 ± 0.058
6,ATATAAAG,0.189 ± 0.0027
7,CCACGTTA,0.246 ± 0.059
8,CTCTGCTA,-0.193 ± 0.028
9,CAATACAC,0.194 ± 0.043
10,AGAATATA,0.254 ± 0.039
11,ACTTTCTG,-0.00396 ± 0.12
12,GCATGTGA,0.236 ± 0.11
13,GGTTACAC,0.151 ± 0.076
14,CGTCTACA,-0.0683 ± 0.077
15,ATTACTAG,-0.00293 ± 0.05
16,AACATGTG,0.353 ± 0.042
17,AGCGTGGA,0.045 ± 0.011
18,AATTGATC,0.0857 ± 0.087
19,ACGTGGGG,0.16 ± 0.039
20,CTCGAGGA,-0.0146 ± 0.017
21,ACGTGTGC,0.297 ± 0.087
22,AATGACCC,0.074 ± 0.021
23,ACCCGCCC,0.172 ± 0.024
24,ATTATATA,0.242 ± 0.03
25,CGTCTCGC,-0.117 ± 0.017

row,Sequence,PBM 8-mer E-score
1,TAATACCA,0.24 ± 0.014
2,AATATGGC,0.24 ± 0.07
3,AACGGCAC,-0.107 ± 0.11
4,AACCAGTT,0.0717 ± 0.038
5,ACCCCCAA,-0.14 ± 0.0093
6,CAAGCATA,0.064995 ± 4.9e-05
7,CAGATCTC,-0.176 ± 0.038
8,CAAAAGGC,0.0129 ± 0.021
9,ATGTTATA,0.193 ± 0.12
10,CCCACAAA,0.183 ± 0.015
11,AAAACATA,0.165 ± 0.084
12,ATAAGGCC,-0.0432 ± 0.14
13,ATTTCAAG,0.104 ± 0.023
14,TCCATGCA,0.105 ± 0.07
15,ATAGTTAC,0.181 ± 0.06
16,ATTCGCTA,0.0997 ± 0.028
17,CTATAACC,0.0519 ± 0.0013
18,CTACTTAA,0.09273 ± 0.00059
19,GCAGGGCC,-0.171 ± 0.013
20,TAATCGTA,0.162 ± 0.0019
21,CTAATATA,0.214 ± 0.0087
22,CTACTTTA,0.0793 ± 0.013
23,ATCAATTG,0.262 ± 0.073
24,ACGTGAGA,0.168 ± 0.054
25,AATAAAGA,0.18 ± 0.015

row,Sequence,PBM 8-mer E-score
1,GTCGTACA,0.242 ± 0.13
2,AACAATTA,0.259 ± 0.0043
3,CGGGAGTC,-0.0836 ± 0.032
4,ATGTCACA,0.131 ± 0.002
5,AATTAAGA,0.253 ± 0.013
6,ATGACACA,0.156 ± 0.0051
7,GGAGCCCA,-0.156 ± 0.11
8,CTCGGTCC,-0.2695 ± 0.0006
9,AAAATGGG,-0.088 ± 0.024
10,AAGTGTCT,0.0152 ± 0.031
11,CCATGTGA,0.268 ± 0.088
12,AGCACATA,0.0478 ± 0.12
13,AAGTCCCA,0.0496 ± 0.017
14,CCGTGACC,-0.272 ± 0.029
15,AAAGCTAA,-0.00207 ± 0.033
16,CAACCGAC,0.0428 ± 0.061
17,ATCGGACG,-0.0422 ± 0.092
18,CTGTCCTC,-0.0695 ± 0.18
19,TGCGGCAA,0.0884 ± 0.051
20,CCTAGTAC,0.0875 ± 0.082
21,CAGTCATA,0.0326 ± 0.1
22,CTTTTAGC,0.0351 ± 0.039
23,TCCACCCA,0.00135 ± 0.18
24,CCATCATA,0.0385 ± 0.12
25,GACAATAC,0.21 ± 0.021

row,Sequence,PBM 8-mer E-score
1,CATATTAA,0.297 ± 0.012
2,GTCAGGAA,-0.0169 ± 0.068
3,AAAGCTGA,0.275 ± 0.086
4,AATAGTAG,0.0461 ± 0.02
5,GAATGTAC,-0.0364 ± 0.078
6,CTATATTA,0.199 ± 0.042
7,CTTGTATA,0.136 ± 0.16
8,CGACGTGC,-0.0517 ± 0.017
9,ATTTCAAC,0.146 ± 0.078
10,CTTATTTC,0.24 ± 0.14
11,ATAAACTG,0.0137 ± 0.077
12,CAGCCTGA,-0.0558 ± 0.092
13,ACATTTAA,0.258 ± 0.14
14,ACGTGTTG,0.299 ± 0.081
15,GTCGGACA,-0.2 ± 0.096
16,AAATATTA,0.27 ± 0.028
17,CAATAAAA,0.197 ± 0.038
18,ATATAAAA,0.317 ± 0.064
19,ACATACAG,0.242 ± 0.017
20,AGAATATC,0.129 ± 0.027
21,ATTGTATG,0.139 ± 0.039
22,GCCGTACA,0.042 ± 0.14
23,CGACAGCG,-0.213 ± 0.1
